Reference: PubChem BioAssay (NCATS)
Active and inactive are the calls of the source. The call rests on the fitted dose curve; in most records, active means well fitted inhibition curve with a large enough effect; inconclusive means small, poorly fitted or top-dose-only effect; inactive means flat fitted curve, though single readings scatter.

Target: ATP-dependent DNA helicase Q1 (Homo sapiens) (UniProt P46063)
Assay: qHTS Validation Assay for Inhibitors of RecQ-Like Dna Helicase 1 (RECQ1) (AID 2353)
Conditions: recombinant RECQ1 helicase DNA unwinding assay; series mostly up to 25.6 µM; activity change, negative = inhibition: at the top concentration
From the text: Survival of cells and the faithful propagation of the genome depend on elaborate mechanisms of detecting and repairing DNA damage. Treatment of advanced cancer relies on radiation therapy or chemotherapy, which kill cancer cells by causing extensive DNA damage. It is often found, that cancer cells develop resistance to therapy through enhanced activity of DNA repair functions; this has led to an increased interest in developing drugs that interfere with DNA repair, which could sensitize cancer cells to conventional therapy.
This validation qHTS assay pertains to human RECQ1, which is important in resolving abnormal DNA structures formed during replication or homologous recombination. Shutting down the expression of RECQ1 leads to chromosomal instability and higher radiation sensitivity in cultured cells.
The validation assay was a fluorescence quenching based kinetic qHTS for RECQ1 Helicase DNA unwinding. The activity was measured as ATP-dependent separation of a 20-bp DNA duplex extended by 30-nt single-stranded tails (forked duplex). The forked DNA substrate was tagged with rhodamine fluorophore (carboxytetramethyl rhodamine, TAMRA) and BHQ-2 (Black Hole Quencher 2) dark quencher. Strand separation results in an increase in the fluorescence of TAMRA (excitation 525 nm, emission 598 nm). This substrate construct operates in a red-shifted region where very few compound library members have been noted to fluoresce (PubChem AIDs 593 and 594). An additional feature of the assay is the inclusion of 2.5 ug/ml poly (dIdC), to reduce interference by compounds such as DNA intercalators, a major source of false inhibitors.
Opher Gileadi, Structural Genomics Consortium, University of Oxford
Screening Center PI: Austin, C.P.
Screening Center: NIH Chemical Genomics Center [NCGC]
Three uL of reaction buffer (25 mM Tris-HCl (pH 8.0), 5 mM NaCl, 2 mM MgCl2, 1mM DTT, 0.01% Tween- 20, and 2.5 ug/ml poly(dI-dC), including enzyme (50 nM RECQ1T1), were dispensed into a 1536-well Greiner black assay plate via solenoid-valve based nanoliter dispensers. Compounds (23 nl each in columns 5-48) and control (23 nl each in column 2 as dose-response) were transferred via a Kalypsys pintool equipped with a 1536-pin array. The plates were incubated for 15 min at room temperature, and then 1 ul of substrates (200 nM DNA and 2 mM ATP, final concentrations) was added to start the reaction. The plate was transferred into a ViewLux high-throughput CCD imager where the reaction progress was measured in a discontinuous kinetic mode (two reads spaced 2 hours apart, with intermediate room temperature incubation of the covered assay plate) by using standard red-fluorescence optics (excitation filter 525 nm, emission filter 598 nm). Enzyme-free and vehicle (DMSO) controls were included for signal normalization.
Potency means the concentration at half of the fitted maximal effect.

Chain of ATP-dependent DNA helicase Q1 (Homo sapiens) (P46063 whole entry, looked up): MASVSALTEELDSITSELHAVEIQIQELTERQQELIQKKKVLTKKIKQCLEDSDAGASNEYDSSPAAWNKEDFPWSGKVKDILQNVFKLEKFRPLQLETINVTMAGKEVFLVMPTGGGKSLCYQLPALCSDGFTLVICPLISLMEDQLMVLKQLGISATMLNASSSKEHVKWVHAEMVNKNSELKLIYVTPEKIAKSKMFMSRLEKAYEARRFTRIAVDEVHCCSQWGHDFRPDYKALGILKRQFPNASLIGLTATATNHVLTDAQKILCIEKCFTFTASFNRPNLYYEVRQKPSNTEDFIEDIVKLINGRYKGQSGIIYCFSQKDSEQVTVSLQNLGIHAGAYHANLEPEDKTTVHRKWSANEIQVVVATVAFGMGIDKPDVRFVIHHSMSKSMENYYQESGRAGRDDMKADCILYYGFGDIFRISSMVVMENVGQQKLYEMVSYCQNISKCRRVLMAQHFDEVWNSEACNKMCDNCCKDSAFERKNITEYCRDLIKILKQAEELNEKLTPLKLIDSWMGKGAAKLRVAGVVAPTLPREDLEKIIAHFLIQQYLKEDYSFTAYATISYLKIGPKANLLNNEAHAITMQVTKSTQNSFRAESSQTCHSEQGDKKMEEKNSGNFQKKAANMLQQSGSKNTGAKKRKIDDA

| Structure (SMILES) | activity change, negative = inhibition | Potency |
| --- | --- | --- |
| CC(N)Cc1c[nH]c2ccc(O)cc12 (stereo not given) | -0.117% (inactive) | – |
| NC(=O)c1cc(N2CC2)c([N+](=O)[O-])cc1[N+](=O)[O-] | -3.11% (inactive) | – |
| O=C1CC[C@@]2(O)C3Cc4ccc(O)c5c4C2(CCN3CC2CC2)[C@H]1O5 (stereo not given in full) | 3.86% (inactive) | – |
| Oc1ccc2c3c1O[C@H]1c4[nH]c5ccccc5c4C[C@@]4(O)C(C2)N(CC2CC2)CCC314 (stereo not given in full) | -8.79% (inactive) | – |
| C[N+]1(C)CCOC(O)(c2ccc(-c3ccc(C4(O)C[N+](C)(C)CCO4)cc3)cc2)C1 (stereo not given) | 31.2% (inactive) | – |
| CP(=O)(O)C1=CCNCC1 | -7.54% (inactive) | – |
| O=C(O)c1cc[c]([Hg][Cl])cc1 | 5.26% (inactive) | – |
| NCC(O)c1cc(O)c(O)cc1F (stereo not given) | 2.75% (inactive) | – |
| C#CCN[C@H](C)Cc1ccccc1 | -2.16% (inactive) | – |
| CO[C@H]1CC=C2CCN3CCC4=C(CC(=O)OC4)[C@]23C1 | -3.63% (inactive) | – |
| Cc1c2ccncc2c(C)c2c1[nH]c1ccccc12 | – | 10 µM (active) |
| CCCN(CCC)C1CCc2cccc(O)c2C1 (stereo not given) | -1.87% (inactive) | – |
| CN1C2CCC1CC(OC(c1ccccc1)c1ccc(Cl)cc1)C2 (stereo not given) | 2.63% (inactive) | – |
| CC(N)c1cccc(Cl)c1Cl (stereo not given) | -5.41% (inactive) | – |
| NNC(=O)c1ccc(O)cc1 | -2.62% (inactive) | – |
| CCCN(CCC)[C@@H]1CCc2cccc(O)c2C1 | -8.03% (inactive) | – |
| NCCc1c[nH]c2ccc(C(N)=O)cc12 | 1.26% (inactive) | – |
| CCCN(CCC)C1Cc2cc(OC)c(OC)cc2C1 | -0.491% (inactive) | – |
| NNC(N)=O | 2.35% (inactive) | – |
| NCC(CP(=O)(O)O)c1ccc(Cl)cc1 (stereo not given) | -3.31% (inactive) | – |

| Structure (SMILES) | activity change, negative = inhibition | Potency |
| --- | --- | --- |
| CC(C)(C)c1cc(C=C(C#N)C#N)cc(C(C)(C)C)c1O | -9.98% (inactive) | – |
| NC(C(=O)O)c1cc(=O)[nH]o1 (stereo not given) | -1.59% (inactive) | – |
| CCn1cnc2c(Nc3cccc(Cl)c3)nc(N[C@@H]3CCCC[C@@H]3N)nc21 | -16.4% (inactive) | – |
| C=CCN1CC[C@]23c4c5ccc(O)c4O[C@@H]2/C(=N/N=C2\CC[C@@]4(O)C6Cc7ccc(O)c8c7[C@@]4(CCN6CC=C)[C@@H]2O8)CC[C@@]3(O)C1C5 | 0.892% (inactive) | – |
| N[C@@]1(C(=O)O)CC[C@@H](C(=O)O)C1 | -3.12% (inactive) | – |
| CCS(=O)(=O)Nc1cccc(C(=C2CCCCC2)c2cnc[nH]2)c1 | -6.78% (inactive) | – |
| C[C@H](N)CN1CCc2ccc(Br)cc21 | -2.83% (inactive) | – |
| NC(CCCCCP(=O)(O)O)C(=O)O (stereo not given) | -6.73% (inactive) | – |
| C=CCN1CCC23c4c5ccc(O)c4O[C@H]2C(=O)CC[C@@]3(O)C1C5 (stereo not given in full) | -2.31% (inactive) | – |
| Clc1cc(I)cc(Cl)c1NC1=NCCN1 | 5.8% (inactive) | – |
| CC(C)(C)c1o[nH]c(=O)c1CC(N)C(=O)O (stereo not given) | -3.3% (inactive) | – |
| C[N+]1(C)C2CCC1CC(OC(=O)c1c[nH]c3ccccc13)C2 (stereo not given) | -10.8% (inactive) | – |
| NC(N)=Nc1ccc2[nH]c3c(c2c1)C[C@@]1(O)[C@H]2Cc4ccc(O)c5c4[C@@]1(CCN2CC1CC1)[C@H]3O5 | 1.83% (inactive) | – |
| c1ccc2c(N3CCNCC3)cccc2c1 | -2.97% (inactive) | – |
| O=C1C=CC(=O)C=C1 | -10.2% (inactive) | – |
| c1ccc2cc(CC3=NCCN3)ccc2c1 | 15.7% (inactive) | – |
| N[C@@H](CCl)C(=O)O | -2.66% (inactive) | – |
| CCCCCCC(C)(C)c1ccc([C@@H]2C[C@H](O)CC[C@H]2CCCO)c(O)c1 | -13.8% (inactive) | – |
| CC(Cc1ccc(OCC(=O)O)cc1)NCC(O)c1cccc(Cl)c1 (stereo not given) | 0.0943% (inactive) | – |
| OCc1cnc[nH]1 | 0.853% (inactive) | – |
